The source of these data is PubChem BioAssay AID1625 (Sanford-Burnham Center for Chemical Genomics, 2009).

Hit rate of the full screen: of about 190,000 compounds, about 570 (0.3%) were called active. This is one part of a sample in which actives are shown more often than they occur.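 The calls were made as follows: active = z-score above 3 at 5 µM with at least 500 cells counted in the well; inconclusive = wells under 500 cells, flagged as cytotoxic or low count; inactive = the rest.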

The nature of this assay: up-regulation of insulin promoter-GFP reporter – imaging, high-content screening, mouse beta cells (AID 1625).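 As to cell count: total cells summed across four imaged fields per well.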 The conditions noted are these: MIN6 insulin promoter-GFP reporter, at 5 µM; cell count: measured here: cytotoxicity, nuclei count; z-score: stronger effect = higher value.
On to `O=C(CN1C(=O)CC(c2ccccc2)S(=O)(=O)c2ccccc21)NC1CCCC1` (centres undefined), for which the cell count was 1220 cells and the z-score was -1.1 (inactive).

As for `S=c1[nH]nc(-c2cccs2)n1/N=C/c1cn(-c2ccccc2)nc1-c1ccc(Cl)cc1`, the cell count worked out at 941 cells and the z-score was -0.14 (inactive).

As for `Cc1cc2nc(C(F)(F)F)cc(-c3cccs3)n2n1`, the cell count was found to be 1200 cells and the z-score was -0.13 (inactive).

For `Cc1nn(CC2CC2)c(=O)n1N(C)c1ncc(C(F)(F)F)cc1Cl`, the cell count amounted to 1660 cells and the z-score is -0.16 (inactive).

With `CCOc1ccc(NS(=O)(=O)c2cc(C)c(C)cc2C)cc1`, the cell count amounted to 1460 cells and the z-score was 0.61 (inactive).

Consider `O=S(=O)(NCCc1csc(-c2ccccc2)n1)c1cccnc1`, for which the cell count was 1020 cells and the z-score was 0.1 (inactive).

As to `NS(=O)(=O)c1cccc(NC(=O)CSc2nc3ccccc3n2-c2ccccc2)c1`, the cell count is 1570 cells and the z-score is -0.28 (inactive).

Turning to `O=S(=O)(NC(=S)Nc1ccccc1)c1ccc(F)cc1`, the cell count was 1080 cells and the z-score was -0.63 (inactive).

Consider `O=c1c2cc(-c3ccccc3)sc2nc2n1N=C(c1cccs1)CS2`, for which the cell count amounted to 940 cells and the z-score is 0.28 (inactive).

For `COc1ccc(-c2nc(CCNC(=O)c3ccc(Br)o3)cs2)cc1`, the cell count worked out at 1790 cells and the z-score was -0.21 (inactive).

As for `Cc1ccc(CNC(=O)CC2Sc3ccccc3NC2=O)cc1` (centres undefined), the cell count amounted to 1420 cells and the z-score is -0.57 (inactive).

Turning to `O=C1CCCCC(=O)c2ccccc2N1`, the cell count was 1400 cells and the z-score is 0.07 (inactive).

In the case of `Cc1cccc(N(C)C(=O)c2cc3c(=O)[nH]c4ccc(C)cc4c3s2)c1`, the cell count worked out at 642 cells and the z-score was -0.64 (inactive).

Consider `O=C(CN1CCN(Cc2ccccc2)CC1)NC(c1ccccc1)c1ccccc1`, for which the cell count was 847 cells and the z-score is 0.25 (inactive).

On to `Cc1cc(/C=N/n2cnnc2)c(C)n1-c1cccc(C(=O)O)c1`, for which the cell count came out at 1240 cells and the z-score is 4.18 (active).

In the case of `CCOC(=O)CSc1nc2c(sc(=S)n2CCc2ccccc2)c(=O)n1Cc1ccco1`, the cell count worked out at 1440 cells and the z-score was -0.59 (inactive).

Regarding `Cc1cc(C)cc(NC(=O)C2CCN(c3nc(C)cc(C)n3)CC2)c1`, the cell count was determined as 1460 cells and the z-score was -0.69 (inactive).

Consider `Cc1nc2ccccc2nc1N/N=C/c1ccc(O)cc1O`, for which the cell count was found to be 1210 cells and the z-score was -3.3 (inactive).

On to `Cc1ccc(NC(=S)N2CCCC(c3ccccc3)=N2)cc1`, for which the cell count came to 1540 cells and the z-score was -0.41 (inactive).

Turning to `Cc1nc(COc2cccc(Cl)c2)sc1C(=O)/C=C/N(C)C`, the cell count was 1040 cells and the z-score is 0.55 (inactive).

For the compound `CN1CCNC(=O)C1CC(=O)NCCC1=CCCCC1` (centres undefined), the cell count turned out to be 1390 cells and the z-score was 3.77 (active).

With `CCCS(=O)(=O)C(=C1Nc2ccccc2N1)S(=O)(=O)CCC`, the cell count came out at 1240 cells and the z-score was 0.09 (inactive).

Regarding `O=C(Cc1nn[nH]n1)NCCC1=CCCCC1`, the cell count was 1260 cells and the z-score is -0.63 (inactive).

For the compound `CCc1nnc(NC(=O)CCC(=O)NCc2ccccc2OC)s1`, the cell count was found to be 1600 cells and the z-score was 4.05 (active).

In the case of `O=C(CS(=O)(=O)Cc1ccccc1)NCC1CCCO1` (centres undefined), the cell count was determined as 1220 cells and the z-score was -0.17 (inactive).

Take `C/C(=N\Nc1cccc(C(=O)O)c1)c1ccc2c(c1)Nc1ccccc1S2`: the cell count worked out at 1020 cells and the z-score was -0.12 (inactive).

Take `N#C/C(=C/c1ccc(-c2ccccc2[N+](=O)[O-])o1)C(=O)NCCN1CCCCC1`: the cell count was determined as 1040 cells and the z-score was 0.44 (inactive).

With `CCOc1c2ccc(C(=O)NCc3ccc(OC(F)(F)F)cc3)cc2nn1C`, the cell count was 1370 cells and the z-score is 2.39 (inactive).

Regarding `O=C(Nc1ccc2c(c1)OCCO2)C1CCCN(c2ncccn2)C1` (centres undefined), the cell count is 1560 cells and the z-score is -0.18 (inactive).

In the case of `O=C(CCN1C(=O)/C(=C/c2cccs2)SC1=S)NNC(=O)c1cccc(O)c1`, the cell count is 1100 cells and the z-score was 3.43 (active).

For the compound `O=C(Nc1nnc(SCc2c(Cl)cccc2Cl)s1)c1cccc([N+](=O)[O-])c1`, the cell count was found to be 1070 cells and the z-score is 0.41 (inactive).

Turning to `COC(=O)c1cc(C)sc1NC(=O)CC1Nc2ccccc2NC1=O` (centres undefined), the cell count amounted to 1110 cells and the z-score was 2.17 (inactive).

In the case of `O=S(=O)(c1ccc(Cl)cc1)N1CCCN(c2ccc(C(F)(F)F)cn2)CC1`, the cell count came out at 1100 cells and the z-score is -0.98 (inactive).

As to `CCOC(=O)C1=C(CN2CCCCCC2)NC(=O)NC1c1cccc([N+](=O)[O-])c1` (centres undefined), the cell count worked out at 1200 cells and the z-score was 0.23 (inactive).

In the case of `COC(=O)c1sccc1NC(=O)c1cc(OC)c(OC)c(OC)c1`, the cell count stood at 1440 cells and the z-score was 3.71 (active).

On to `CNC(=S)NNC(=O)c1oc2nc(-c3ccccc3)cc(-c3ccco3)c2c1N`, for which the cell count was found to be 871 cells and the z-score is 3.41 (active).

As for `Cc1cc(/C=N/Nc2ccc([N+](=O)[O-])cn2)c(C)n1-c1cccc(C(=O)O)c1`, the cell count is 1080 cells and the z-score is -0.44 (inactive).

For the compound `O=C1CN(C(=O)COC(=O)c2cnc(Cl)c(Cl)c2)c2ccccc2N1`, the cell count amounted to 1340 cells and the z-score was 0.22 (inactive).

As to `COc1c(C=O)c(CCN(C)C(=O)c2ccc(F)cc2)cc2c1OCO2`, the cell count was determined as 1010 cells and the z-score was 0.62 (inactive).

For `O=[N+]([O-])c1ccccc1NCc1ccccc1Cl`, the cell count was 1120 cells and the z-score was 0.76 (inactive).

`Nc1nnc(SCn2nnc3ccccc3c2=O)s1`: the cell count worked out at 1620 cells and the z-score was 0.07 (inactive).

Take `Cc1cc2nc3c(=O)n(Cc4ccccc4)c(=O)[nH]c3nc2cc1N`: the cell count is 1490 cells and the z-score was 12.1 (active).

For `CC1=C(C(N)=O)C(c2sccc2C)n2nnnc2N1` (centres undefined), the cell count stood at 787 cells and the z-score is 1.11 (inactive).

In the case of `COc1ccc(C2C(C(=O)Nc3ccccc3OC)=C(C)Nc3nnnn32)c(OC)c1` (centres undefined), the cell count is 1590 cells and the z-score was 0.06 (inactive).

On to `COc1ccc(Cc2nnc(NC(=O)Cc3cccs3)s2)cc1`, for which the cell count is 1270 cells and the z-score was 3.48 (active).

As to `CC(C)CNC(=O)C(=O)NCc1ccccc1`, the cell count was determined as 1620 cells and the z-score was -0.28 (inactive).

Take `O=C(O)CC1=C(Nc2ccccc2)C(=O)N(c2ccccc2)C1c1ccc(Cl)cc1` (centres undefined): the cell count was found to be 1370 cells and the z-score is -0.28 (inactive).

`CCOC(=O)c1ccc(S(=O)(=O)N(CCO)Cc2cc3cc(OC)c(OC)cc3[nH]c2=O)cc1`: the cell count was determined as 1080 cells and the z-score was -0.14 (inactive).

For `Cc1occc1C(=O)N1CCCc2ccccc21`, the cell count was found to be 1220 cells and the z-score is 0.1 (inactive).

Take `CCCN(CCC)CC(O)COc1ccccc1C(=O)Nc1ccccc1` (centres undefined): the cell count was 1020 cells and the z-score was -0.54 (inactive).

With `CCN(CC(=O)Nc1cccc(S(N)(=O)=O)c1)Cc1nc2ccccc2c(=O)[nH]1`, the cell count stood at 1090 cells and the z-score is 0.21 (inactive).

As to `CCCCN(CCCC)CC(O)Cn1c2ccccc2c(=O)c2ccccc21` (centres undefined), the cell count was 1110 cells and the z-score is -0.27 (inactive).

For the compound `CN1CCN(CCNC(=O)Nc2ccc([N+](=O)[O-])cc2)CC1`, the cell count is 1230 cells and the z-score is 0.23 (inactive).

Consider `Cc1ccc(Oc2nc(-c3ccccn3)nc3ccccc23)cc1`, for which the cell count is 1010 cells and the z-score was -0.89 (inactive).

`COC(=O)c1sccc1NC(=O)COc1ccc(Cl)cc1`: the cell count was found to be 2220 cells and the z-score was -0.38 (inactive).

As to `COCc1cc(=O)oc2cc(NS(=O)(=O)c3ccc(C)cc3)ccc12`, the cell count turned out to be 1024 cells and the z-score is 0.12 (inactive).

On to `O=C(Cc1cccc2ccccc12)NCCC1=CCCCC1`, for which the cell count came out at 1280 cells and the z-score was -0.27 (inactive).

As to `C1=C(N2CCOCC2)/C(=C/c2nc3ccccc3[nH]2)CC1`, the cell count amounted to 905 cells and the z-score was 3.43 (active).

As to `COc1cc(/C=N/Nc2nc3ccccc3s2)ccc1O`, the cell count stood at 924 cells and the z-score was -0.19 (inactive).

As for `Cc1ccc(OCC(=O)c2cc(C)n(Cc3ccco3)c2C)c([N+](=O)[O-])n1`, the cell count was determined as 717 cells and the z-score was 0.32 (inactive).

Regarding `Cc1nc2c(c(=O)n1Cc1ccco1)c1nc3ccccc3nc1n2Cc1ccccc1`, the cell count came out at 1260 cells and the z-score was -1.6 (inactive).

Regarding `Cc1ccnc(NC(=O)CCCOc2ccccc2)c1`, the cell count worked out at 1410 cells and the z-score is -0.12 (inactive).

With `CCOC(=O)C1CCN(C(=O)Nc2ccc(C)c(Cl)c2)CC1`, the cell count came to 1020 cells and the z-score was -0.22 (inactive).

`COC(=O)c1sccc1NC(=O)c1csc2c1CCCC2`: the cell count came to 1260 cells and the z-score is -0.75 (inactive).

With `CCC(C)N(C)C1CCN(C(=S)Nc2ccc(OC)cc2)CC1` (centres undefined), the cell count is 1120 cells and the z-score is 0.62 (inactive).

Regarding `O=S(=O)([N-]c1nc2ccccc2nc1-[n+]1ccc(Cc2ccccc2)cc1)c1ccc(Br)s1`, the cell count was found to be 1020 cells and the z-score is -0.15 (inactive).

In the case of `Cc1nc(Cl)c(C#N)c2c1CCCC2`, the cell count came to 1110 cells and the z-score is 0.33 (inactive).

On to `c1ccc2[nH]c(NCCN3CCOCC3)nc2c1`, for which the cell count was found to be 1180 cells and the z-score was 0.66 (inactive).

As to `Nc1nc(O)c(CC(=O)O)s1`, the cell count amounted to 1490 cells and the z-score was -0.64 (inactive).

In the case of `Cc1nn(-c2ccccc2)c(C)c1NC(=O)CCl`, the cell count was 1030 cells and the z-score is 3.88 (active).

Regarding `CC(C)OCCCNC(=O)C1CC(=O)N(C2CCCCCCC2)C1` (centres undefined), the cell count is 1560 cells and the z-score is -0.3 (inactive).

As to `CC1(C)CC(=O)C(C=NCCC2=CCCCC2)=C(O)C1`, the cell count is 1030 cells and the z-score is 0.42 (inactive).

Turning to `Cc1ccc(C(=O)NC(=S)Nc2ccc(N3CCOCC3)cc2)cc1`, the cell count came out at 1440 cells and the z-score is -0.06 (inactive).

As to `COc1ccc(OC)c(S(=O)(=O)NCCC(C)C)c1`, the cell count turned out to be 1220 cells and the z-score is -0.95 (inactive).

Turning to `CCOc1cccc(/C=C/c2ccc3ccccc3n2)c1OC(C)=O`, the cell count was found to be 1230 cells and the z-score is -0.46 (inactive).

On to `Cc1ccccc1NC(=S)NNC(=O)c1cccc(Br)c1`, for which the cell count turned out to be 1120 cells and the z-score is 0.03 (inactive).

For `CC(C)CCN1CCN(C/C=C/c2ccco2)CC1CCO` (centres undefined), the cell count is 1410 cells and the z-score was 1.56 (inactive).

Turning to `CCCCSc1nnc2c(n1)OC=Nc1ccccc1-2`, the cell count was determined as 1140 cells and the z-score is -0.42 (inactive).

As to `CC(C)c1nc(SCC(=O)NC(=O)NC(C)(C)C)n[nH]1`, the cell count was determined as 976 cells and the z-score was -0.03 (inactive).

Regarding `Oc1ccc(/C=N/Nc2nc(-c3ccccc3F)nc3ccccc23)c(O)c1`, the cell count stood at 1070 cells and the z-score is 3.69 (active).

For `CCn1c(Cc2cccs2)nnc1SCC(=O)c1ccc(C)cc1`, the cell count was 827 cells and the z-score was -1.87 (inactive).

As for `O=C(Cn1c(N2CCN(C/C=C/c3ccccc3)CC2)nc2ccccc21)c1ccccc1`, the cell count amounted to 1150 cells and the z-score is -0.35 (inactive).

Regarding `CSc1nc(-c2ccco2)nn1C(=O)c1ccccc1Cl`, the cell count came to 983 cells and the z-score is -0.05 (inactive).

`Cc1[nH]n(-c2ccc([N+](=O)[O-])cc2)c(=O)c1C=NCCN1CCN(C(=O)c2ccccc2F)CC1`: the cell count was 1450 cells and the z-score is 4.48 (active).

In the case of `NS(=O)(=O)c1ccc(NC(=O)COC(=O)c2cc3ccccc3oc2=O)cc1`, the cell count came to 1430 cells and the z-score was 0.45 (inactive).

In the case of `O=C(COC(=O)C12CC3CC(CC(O)(C3)C1)C2)NC12CC3CC(CC(C3)C1)C2`, the cell count came to 1360 cells and the z-score was -1.25 (inactive).

As for `N#CCCCn1c(O)c(N=NC(=O)C(O)c2ccccc2)c2ccccc21` (centres undefined), the cell count turned out to be 1150 cells and the z-score is 0.15 (inactive).
